{"source": "the OligoGym collection"}
{"target": "CDC42SE1", "assay": "pooled miR-30 sensor sort-seq; sequence = guide strand", "details": "shRNA"}
{"sequence": "TTCTCTTCTTCTTCGGCTGGGG", "sensor-assay potency score (higher = more potent)": -0.102}
{"sequence": "ATCTCATCTGCTCCTGAACTGC", "sensor-assay potency score (higher = more potent)": -1.52}
{"sequence": "TCATGGCAAGTCCATCTCCGGC", "sensor-assay potency score (higher = more potent)": -1.88}
{"sequence": "TGAACTGCACCTGTCATGGCAA", "sensor-assay potency score (higher = more potent)": -0.419}
{"sequence": "TTGGATCTCATCTGCTCCTGAA", "sensor-assay potency score (higher = more potent)": -0.616}
{"sequence": "TTGCTCCATGGCCTATCTCGGT", "sensor-assay potency score (higher = more potent)": -1.82}
{"sequence": "TGCTCCATGGCCTATCTCGGTT", "sensor-assay potency score (higher = more potent)": -1.52}
{"sequence": "ATCATGGTCCGGTCAATCCGTC", "sensor-assay potency score (higher = more potent)": -1.39}
{"sequence": "TCTTCTTCTTCGGCTGGGGTTT", "sensor-assay potency score (higher = more potent)": -1.24}
{"target": "CDCA7L", "assay": "pooled miR-30 sensor sort-seq; sequence = guide strand", "details": "shRNA"}
{"sequence": "TAGCCTTATCTTCTTCTTCATC", "sensor-assay potency score (higher = more potent)": -1.31}
{"sequence": "TCGCACACCACAGCAACCCTGG", "sensor-assay potency score (higher = more potent)": -0.788}
{"sequence": "TAAAAATTCTTCTTAGCTCTTC", "sensor-assay potency score (higher = more potent)": 0.664}
{"sequence": "TAGTGAGTCAAAACTATCGCAG", "sensor-assay potency score (higher = more potent)": -0.978}
{"sequence": "AAACTCTTCATCATCACTGGGG", "sensor-assay potency score (higher = more potent)": 0.515}
{"sequence": "TATACGGTGACGTCGTCTGTAC", "sensor-assay potency score (higher = more potent)": -0.513}
{"sequence": "TATCATAGATTTTATCTCGAAC", "sensor-assay potency score (higher = more potent)": -0.423}
{"sequence": "TTTTCTAAGTCCTCTTCGGTGA", "sensor-assay potency score (higher = more potent)": 0.0411}
{"sequence": "TAGACCTGCTTCTTCTAGGGGT", "sensor-assay potency score (higher = more potent)": 0.0946}
{"sequence": "TTCTGTATAAAAACACAACTGT", "sensor-assay potency score (higher = more potent)": -0.22}
{"sequence": "TTCGGTGATATCCTCCACTGGC", "sensor-assay potency score (higher = more potent)": 0.00353}
